{
  "source": "PubChem BioAssay (Tox21)",
  "note": "Inconclusive results are not listed. Entries that show only a call come without a potency. Active and inactive are the calls of the source. Calls come from the whole dose curve; as a rule, active = well fitted cell-killing curve with a large enough effect in the repeat runs; inconclusive = weak or mixed curves, or effect the other way; inactive = no such curve, though single readings can be large or run the other way.",
  "data": [
    {"assay": "qHTS assay to identify small molecule antagonists of the retinoid-related orphan receptor gamma (ROR-gamma) signaling pathway - cell viability counter screen (AID 1159520); note: nearly all actives have a fitted effect of over 50% in size", "conditions": "Tet-on RORgamma CHO cells viability, ATP luminescence, 16 h; series mostly up to 92.4 µM", "from_the_text": "U.S. Tox21 Program National Center for Advancing Translational Sciences [NCATS] NIH Chemical Genomics Center [NCGC] U.S. Environmental Protection Agency [EPA] National Institutes of Environmental Health Sciences [NIEHS] National Toxicology Program [NTP] U.S. Food and Drug Administration [FDA] Tox21 Assay Overview: Nuclear steroid hormone receptors are involved in many biological processes including inflammatory responses, cell proliferation, and apoptosis. Environmental factors or compounds disrupting these nuclear receptor pathways and gene expression may promote susceptibility to immunotoxicants and autoimmune diseases. One important group of these expression factors are the retinoid-related orphan receptors. To assess compounds that may interfere with the retinoid-related orphan receptor gamma (ROR-gamma) transcription factor, a cell-based luciferase assay was used. The CHO cell-based assay utilizes a TET-inducible ROR expression factor and ROR response element-LUC reporter gene. Reporter gene activity was induced using Doxycycline Hyclate and measured after 16 hr incubation. Tet-on ROR gamma CHO cells were used to screen against the Tox21 10K compound library for cytotoxicity by measuring the viability of the cells based on the quantitation of the ATP.\nTox21 Assay Protocol Summary: Tet-on ROR gamma CHO cells were dispensed at 1,000 cells in 4 uL of culture medium per well into white wall/solid bottom 1536-well plates using a Multidrop Combi (Thermo Scientific, Waltham, MA) dispenser. Following incubation at 37 C and 5% CO2 for 4 hr, 23 nL of compounds dissolved in DMSO, positive controls or DMSO only were transferred by a Pintool station (Kalypsys, San Diego, CA) and after 2 hr incubation at 37 C, one ul of 1 uM (final concentration) of Doxycycline Hyclate was added to all the wells by using a Flying Reagent Dispenser (FRD) (Aurora Discovery, San Diego, CA). After 16 hr incubation at 37 C and 5% CO2, 5 uL of CellTiter-Glo reagent (Promega Corporation, Madison, WI) was added to each assay plate using FRD. After 30 min incubation at room temperature, luminescence was quantified on a ViewLux plate reader (Perkin Elmer, Waltham, MA).", "values": [
      {"compound": "C[C@]12CCC(=O)C=C1C=C[C@@H]1[C@@H]2CC[C@@]2(C)[C@H]1CC[C@@]21CCC(=O)O1", "Potency": "inactive"},
      {"compound": "CC1=CC(O)CC(C)(C)C1", "note": "(stereo not given)", "Potency": "inactive"},
      {"compound": "Brc1cc(-c2ccc(Br)c(Br)c2Br)cc(Br)c1Br", "Potency": "inactive"},
      {"compound": "Nc1nc(Cl)nc2c1ncn2[C@@H]1O[C@H](CO)[C@@H](O)[C@@H]1F", "Potency": "inactive"},
      {"compound": "CCC(C(=O)OCCN(CC)CC)c1ccccc1", "note": "(stereo not given)", "Potency": "inactive"},
      {"compound": "CC(=O)Oc1ccc(C(=C2CCCCC2)c2ccc(OC(C)=O)cc2)cc1", "Potency": "inactive"},
      {"compound": "CC1(C)C2=CCCC(C)(C)[C@]23CC[C@H]1C3", "Potency": "inactive"},
      {"compound": "CCN(Cc1cccc(S(=O)(=O)O)c1)c1ccc(C(=C2C=CC(=[N+](CC)Cc3cccc(S(=O)(=O)[O-])c3)C=C2)c2ccccc2)cc1", "Potency": "inactive"},
      {"compound": "COC(=O)CC(=O)C(C)(C)C", "Potency": "inactive"},
      {"compound": "CC(C)CCCCCCOC(=O)CCCCC(=O)OCCCCCCC(C)C", "Potency": "inactive"},
      {"compound": "CC(C)=CC=O", "Potency": "inactive"},
      {"compound": "C[Si]1(C)O[Si](C)(C)O[Si](C)(C)O1", "Potency": "inactive"},
      {"compound": "CC(=O)OCC(=O)[C@H]1CC[C@H]2[C@@H]3CCC4=CC(=O)CC[C@]4(C)[C@H]3CC[C@]12C", "Potency": "inactive"},
      {"compound": "Cn1c(=O)c2c(ncn2CC(=O)O)n(C)c1=O", "Potency": "inactive"},
      {"compound": "CC(=O)[C@H]1CC[C@H]2[C@@H]3C=CC4=CC(=O)CC[C@@]4(C)[C@@H]3CC[C@]12C", "Potency": "inactive"},
      {"compound": "CCCCCCCCCCOS(=O)(=O)O", "Potency": "inactive"},
      {"compound": "Cc1ccc(S(=O)(=O)NC2CCCCC2)cc1", "Potency": "inactive"},
      {"compound": "O=C1OCCN1/N=C/c1ccc([N+](=O)[O-])o1", "Potency": "inactive"},
      {"compound": "COCC(O)CO", "note": "(stereo not given)", "Potency": "inactive"},
      {"compound": "Cc1nc2ccccc2s1", "Potency": "inactive"},
      {"compound": "C=CC(=C)CCCC(C)(C)OC(C)=O", "Potency": "inactive"},
      {"compound": "Cc1oc(C)c(C(=O)Nc2ccccc2)c1C", "Potency": "inactive"},
      {"compound": "C=CC(C)=CCC=C(C)C", "Potency": "inactive"},
      {"compound": "CC(C)C(OC(=O)c1ccccc1)C(C)(C)COC(=O)c1ccccc1", "note": "(stereo not given)", "Potency": "inactive"},
      {"compound": "CCCc1c(OCCCOc2ccc(OCC(=O)O)cc2)ccc(C(C)=O)c1O", "Potency": "inactive"},
      {"compound": "CCCC1C(CC)=CC(CC)=CN1c1ccccc1", "note": "(stereo not given)", "Potency": "inactive"},
      {"compound": "N#C[C@@H]1C[C@@H]2C[C@@H]2N1C(=O)[C@@H](N)C12CC3CC(CC(O)(C3)C1)C2", "Potency": "inactive"},
      {"compound": "Oc1cc(O)c(Cl)cc1Cl", "Potency": "inactive"},
      {"compound": "CCCCCCCC/C=C\\CCCCCCCC(=O)OC(CO)CO", "Potency": "inactive"},
      {"compound": "CCCOCCOCCO", "Potency": "inactive"},
      {"compound": "CC(CCc1ccc2c(c1)OCO2)NN", "note": "(stereo not given)", "Potency": "inactive"},
      {"compound": "CCCCCCOC(=O)CCCCCCCC(=O)OCCCCCC", "Potency": "inactive"},
      {"compound": "CCCCCCCC/C=C\\CCCCCCCC(=O)OC", "Potency": "inactive"},
      {"compound": "C/C(=N/NC(=O)c1ccncc1)C(=O)O", "Potency": "inactive"},
      {"compound": "CCCOC(=O)c1ccc(C(=O)OCCC)nc1", "Potency": "inactive"},
      {"compound": "CC(C)(O)c1ccccc1CC[C@@H](SCC1(CC(=O)O)CC1)c1cccc(/C=C/c2ccc3ccc(Cl)cc3n2)c1", "Potency": "inactive"},
      {"compound": "CCOC(=O)N1CCC(n2c(=O)[nH]c3cc(Cl)ccc32)CC1", "Potency": "inactive"},
      {"compound": "CCNC(=O)N1CCN(CCCC(c2ccc(F)cc2)c2ccc(F)cc2)CC1", "Potency": "inactive"},
      {"compound": "COc1cc2c(cc1OC)-c1cc(=Nc3c(C)cc(C)cc3C)n(C)c(=O)n1CC2", "Potency": "inactive"},
      {"compound": "OCCSc1ccccc1", "Potency": "inactive"}
    ]}
  ]
}
